# Assay outcomes (PubChem)
# SMN2 splice enh: increases expression of the SMN2 splice variant; Potency, µM (highest dose often 46.1 µM), inactives show at the highest dose activity change, positive = activation, hits mostly activators; 2.8% of 210,000 active; HEK293 SMN2-luciferase splicing reporter, luminescence, 30-36 h; further: % of control where 0% means no effect; nearly all actives have a fitted effect of over 55% in size
#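 HEK293 cells carry an SMN2 […]–luciferase reporter in which exon 7 inclusion puts luciferase in frame. Cells were plated 10-12 h before compound addition, then incubated 30-36 h at 37C. ONE-Glo luminescence was read; sodium butyrate at 4.5 mM final served as control.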
# FLuc counter: firefly luciferase modulation, counter-screen for miR-21 project | P08659 | Potency, µM (titrated, usually from 57.5 µM), for inactives: at the highest dose activity change, negative = inhibition, most hits filed as inhibitors | purified FLuc, Km substrates, luminescence inhibition | 6.9% of 360,000 active;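 further: plate controls were vehicle for no effect and reference inhibitor for full effect; nearly all actives have a fitted effect of over 55% in size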
# Target sequence (P08659 whole entry, looked up): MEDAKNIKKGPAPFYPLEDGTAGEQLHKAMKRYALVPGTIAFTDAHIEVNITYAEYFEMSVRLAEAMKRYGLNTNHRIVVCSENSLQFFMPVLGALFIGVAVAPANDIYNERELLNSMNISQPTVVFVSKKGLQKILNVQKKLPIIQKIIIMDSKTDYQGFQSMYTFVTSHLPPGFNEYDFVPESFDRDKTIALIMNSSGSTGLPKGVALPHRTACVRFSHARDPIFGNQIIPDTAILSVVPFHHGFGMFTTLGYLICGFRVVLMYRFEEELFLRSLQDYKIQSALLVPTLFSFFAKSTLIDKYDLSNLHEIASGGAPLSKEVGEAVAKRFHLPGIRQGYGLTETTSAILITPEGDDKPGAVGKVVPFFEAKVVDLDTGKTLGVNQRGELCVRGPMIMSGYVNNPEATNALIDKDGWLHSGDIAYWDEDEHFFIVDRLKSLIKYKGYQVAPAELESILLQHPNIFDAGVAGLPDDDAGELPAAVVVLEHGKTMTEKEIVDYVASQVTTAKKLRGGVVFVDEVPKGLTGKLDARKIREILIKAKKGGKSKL
#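 Biochemical qHTS of compounds, final roughly 60 µM downward over six points, against 10 nM purified firefly luciferase using Km concentrations of substrates (10 uM D-luciferin, 10 uM ATP) in Tris acetate pH 7.5 buffer; luminescence output.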
# Luc counter: Kinase-Glo luciferase inhibition (counter-screen) | Potency, µM (highest dose often 38.3 µM), for inactives: top-dose activity change, negative = inhibition, actives largely listed as inhibitors | 0.28% of 200,000 active | Kinase-Glo luciferase, ATP luminescence, 8 min | Q27757; further: on the % scale 0 is the no-effect control and ±100 the full control effect; nearly all actives have a fitted effect of over 60% in size
#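 Luminescence was the read-out, taken after 8-minute incubation at ambient temperature. Luciferase turned over luciferin with 10 uM ATP in imidazole pH 7.2 buffer containing KCl, MgCl2, Tween 20 and BSA.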
# Rab9 promoter act: Rab9 promoter activation; Huh7 Rab9 promoter-luciferase reporter, luminescence, 24 h; 2.8% of 320,000 active; Potency, µM (doses to about 9.22 µM), for the others: at the highest dose activation, negative = inhibition, most hits filed as activators; further: % of control where 0% means no effect; nearly all actives have a fitted effect of over 60% in size
#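 Cells were plated at 1500 per well in reduced-serum medium with 10% FBS and left 2 h. Compound in DMSO was then added for 24 h at 37 °C. Reporter signal was read by luminescence after 10 min with luciferase detection reagent.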
# ELG1 genotox: inducers of genotoxicity in HEK293T ELG1-luciferase cells | Potency, µM (series often up to 46 µM), for the others: at the highest dose activity change, positive = activation, most hits filed as activators | 1.3% of 330,000 active | HEK293T ELG1-luciferase reporter, luminescence, 16 h | AID 504466; further: % of control where 0% means no effect; nearly all actives have a fitted effect of over 60% in size
#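 HEK293T cells expressing luciferase-tagged ELG1 were treated with compound or DMSO for 16 hr at 37°C. Luciferase activity was then read after 30 min with ONE-Glo at room temperature; rising signal flags genetic stress.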
# NPC1 promoter act: activators of NPC1 promoter; 2.4% of 320,000 active; AID 485313; Potency, µM (top dose mostly 9.22 µM), for the others: at the highest dose activation, usual class: activators; Huh7 NPC1 promoter luciferase reporter, 24 h; further: % of control where 0% means no effect; nearly all actives have a fitted effect of over 60% in size
#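 Stably transfected Huh7 (NPC1 promoter→luciferase), 1500 cells/well in Opti-MEM + 10% FBS, 2 h settle, then compound 24 h at 37 °C. Luminescence after 10 min with Amplite reagent.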
# Active calls of the source: *; ? = inconclusive; . = not tested or not shown; [ ] = another dose, or the depositor's remark. Hits are enriched below; roughly 7.4% of the tested compounds scored in any of these assays. The call rests on the fitted dose curve; in most records, active means well fitted curve in the direction sought with a large enough effect; inconclusive means small, poorly fitted or top-dose-only effect, or another doubt; inactive means no such curve, though single readings can be large; an effect the other way counts as inactive or inconclusive. Potency means the concentration at half of the fitted maximal effect.
SMILES,SMN2 splice enh,FLuc counter,Luc counter,Rab9 promoter act,ELG1 genotox,NPC1 promoter act
C=C(C)CN=C1NN=C(c2cc(C)n(-c3ccc(C)cc3)c2C)CS1,?,8.5µM*,1%,?,0%,?
CC(C)=CCN1CCN(Cc2cnc(C)s2)CC1CCO (stereo not drawn),.,6.7µM*,0%,0.79µM*,?,1.6µM*
CC(OC(=O)c1cc(=O)[nH]c2ccccc12)C(=O)NCc1ccccc1 (stereo not drawn),.,-2%,.,1%,4%,2%
c1ccc2[nH]c(SCc3ccc(-c4nnco4)cc3)nc2c1,26%,11µM*,-24%,3.5µM*,?,?
Cc1ccc(NC(=O)C(=O)NCCCN2CCCC2=O)c(C)c1,.,?,.,?,12%,24%
CCOC(=O)c1c(C)[nH]c(C)c1C(=O)CSc1nnc(-c2ccncc2)n1Cc1ccccc1,-8%,0%,-1%,23%,-9%,5%
CCCCC/C=C\C/C=C\CCCCCCCC(=O)NCC(=O)O,6%,.,1%,.,.,.
CCC(=O)Nc1ccccc1C(=O)OCC(=O)c1ccccc1,16µM*,21µM*,4%,3.5µM*,?,2.8µM*
CCn1c(SCC(=O)Nc2ccc3c(c2)oc2ccccc23)nnc1-c1ccc(N)cc1,-13%,2.7µM*,16%,4%,-9%,-5%
O=C(Cc1cccs1)N/N=C/c1ccccn1,.,-13%,.,17%,2%,0%
O=C(Nc1ccc(Cl)cn1)c1ccc(COc2ccccc2Br)o1,13µM*,?,7%,?,5%,28%
CC1CCC(NC(=O)C2COc3ccccc3O2)CC1 (stereo not drawn),.,-5%,.,20%,15µM*,18%
CCN(CC)S(=O)(=O)c1cc(C(=O)Nc2ccccc2[N+](=O)[O-])ccc1Cl,-8%[1.84 µM],9.5µM*,-2%,?,?,?
Cc1ccc(C(=O)Nc2sc3c(c2C(=O)O)CCC(C)C3)o1 (stereo not drawn),.,.,.,.,1%,.
CC(C)Cn1c(=O)c2ccccc2n2c(CCC(=O)Nc3ccc(F)cc3)nnc12,0%,-1%,.,.,.,.
CC1CCCN(CCCOc2ccc(Cl)cc2Br)C1 (stereo not drawn),-33%,?,-1%,-5%,0%,-4%
Cc1nc(-c2ccccc2)sc1-c1ccnn1C,13µM*,4.8µM*,4%,2.2µM*,?,?
CSc1nnc(-c2ccc(Cl)cc2Cl)o1,16%,12µM*,-1%,?,?,?
Cc1ccc(C(=O)NCc2ccc3c(c2)CCO3)cc1C,.,?,.,?,16%,27%
O=C(NCCCCc1ccccc1)C12CN(Cc3ccccc3)CC1C(c1ccc([N+](=O)[O-])cc1)=NO2 (stereo not drawn),-42%,3%,2%,-6%,-7%,-6%
On1c(-c2ccccc2)nc2ccccc21,.,?,.,-5%,5%,-5%
COc1ccc(NC(=O)C2=C(C)Nc3nc(SCc4ccc(C)cc4C)nn3C2c2cccc(OC)c2OC)cc1 (stereo not drawn),.,3%,.,.,.,.
Cc1cc(C)cc(C(=O)Nc2nnc(SCC(=O)NCC3CCCO3)s2)c1 (stereo not drawn),.,?,.,4%,4%,1%
COc1cc(C(=O)OCC#N)ccc1OCc1c(C)noc1C,.,-1%,.,-3%,?,-11%
COc1ccc(S(=O)CC(=O)Nc2ccc(Cl)cc2Cl)cc1 (stereo not drawn),-5%,0%,-1%,-1%,-4%,0%
SMILES,SMN2 splice enh,FLuc counter,Luc counter,Rab9 promoter act,ELG1 genotox,NPC1 promoter act
COc1cc2ccccc2cc1C(=O)Nc1ccccc1Cl,.,3.4µM*,.,26%,?,?
O=C(NC1CCCCC1)c1ccc(-c2cccc([N+](=O)[O-])c2)o1,.,2.7µM*,.,0.4µM*,2.1µM*,0.32µM*
CC1(c2nnc(-c3cccc(Cl)c3)o2)CC(c2ccccc2Br)=NO1 (stereo not drawn),.,-2%,.,0%,0%,1%
CN(C)/C=C1\C(=O)N(C)N=C1C(F)(F)F,4%,0%,-1%,10%,-3%,-3%
COC(=O)c1ccccc1NC(=O)c1ccc2c(Cl)c3c(nc2c1)CCCC3,-1%,12µM*,.,.,.,.
CN1C(=O)C(C)(C)N(C(=O)c2cccc([N+](=O)[O-])c2)c2ccccc21,.,0%,.,5%,2%,-1%
